Measurements: PubChem BioAssay (NCI)
About 83,000 compounds went through this panel and 20% of them were active in at least one assay; those are over-represented in the sample as a whole.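 96-well plates, one dose, 48 hours. Percent growth reported; active if below 10.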 Unmarked numbers belong to inactive results. The source made the active and inactive calls.

How the values were obtained:
Assay in all cases: NCI-60 one-dose screen, 48 h (100 = growth as untreated, 0 = no growth, -100 = all killed)
Details in all cases: 10 µM unless noted
[1] = system: DU-145 prostate
[2] = system: K-562 leukemia
[3] = system: MALME-3M melanoma
[4] = system: MDA-MB-231 breast
[5] = system: RXF 393 renal
[6] = system: SF-268 CNS
[7] = system: SF-295 CNS
[8] = system: SF-539 CNS
[9] = system: UACC-257 melanoma
[10] = system: M14 melanoma
[11] = system: HCT-15 colon
[12] = system: HT29 colon
[13] = system: SNB-75 CNS
[14] = system: U251 CNS
[15] = system: PC-3 prostate
[16] = system: SK-MEL-5 melanoma
[17] = system: UACC-62 melanoma
[18] = system: LOX IMVI melanoma
[19] = system: SK-MEL-28 melanoma
[20] = system: SNB-19 CNS

Row | Compound | growth [1] | growth [2] | growth [3] | growth [4] | growth [5] | growth [6] | growth [7] | growth [8] | growth [9] | growth [10] | growth [11] | growth [12] | growth [13] | growth [14] | growth [15] | growth [16] | growth [17] | growth [18] | growth [19] | growth [20]
1 | CC(=C(c1ccc(OCCN2CCCC2)cc1)c1ccc(OCCN2CCCC2)cc1)c1ccc(Cl)cc1 | 25.8% | -43.6% (active) | -85.9% (active) | -68.1% (active) | -74.7% (active) | -23.1% (active) | -63.7% (active) | -87.1% (active) | -73.6% (active) | -84.5% (active) | -73% (active) | -59.2% (active) | 45.8% | -75.1% (active) | -26.9% (active) | -94.9% (active) | -64.7% (active) | -86.5% (active) | -82.5% (active) | 
2 | Cc1[nH]c(C(=O)Nc2ccccc2OCc2cccc(C(=O)NC3CCNC3)c2)c(Cl)c1Cl (stereo unspecified) | -84.8% (active) | 0.128% (active) | 74.2% | -57.8% (active) | 78.8% | 74.8% | -85% (active) | -75.6% (active) | 103% | 24.1% | 35.2% | -47.7% (active) | 73.6% | -56.2% (active) | 59.1% | 97.6% | 75% | -85.1% (active) | -44.4% (active) | 
3 | COc1ccc(NC2=C(Br)C(=O)C(C)=C(C)C2=O)cc1OC | 109% | -7.89% (active) | 117% | 33.3% | 104% | 95.3% | 94.4% | 101% | 96% | 104% | 97.9% | 111% | 77.1% | 84% | 69.7% | 69.7% | 88% | 73.7% | 112% | 
4 | CN1CCN(c2ccc(Nc3nc(NCCCNS(=O)(=O)c4ccccc4)c4sccc4n3)cc2)CC1 | 56.4% | 16.7% | -42.8% (active) | 38.1% | -29.8% (active) | 64.2% | 38.4% | -71.4% (active) | -15.6% (active) | -9.06% (active) | 27.2% | -26.7% (active) | 89.3% | 13.2% | 68.9% | 24.9% | 13.2% | -22.2% (active) | -24.3% (active) | 
5 | O=C(COc1ccc(/C=C2\C(=O)Nc3ccc(F)cc32)cc1)Nc1ccccc1 | 104% | 89.6% | 102% | 104% | 120% | 95.1% | 105% | 93.8% | 104% | 94.4% | 99.1% | 107% | 94.7% | 94.4% | 94.9% | 100% | 88.1% | 79.6% | 106% | 
6 | O=S(=O)(Oc1ccc(-c2cn3ccoc3n2)cc1)C1CCCCC1 | 107% | 89.5% | 103% | 105% | 122% | 108% | 93.8% | 97% | 106% | 104% | 62.7% | 96.7% | 124% | 104% | 91.5% |  | 85.3% | 100% | 100% | 97.1%
7 | COC(=O)c1ccc(NC2=C(Cl)C(=O)C(C)=C(C)C2=O)cc1 | 85.3% | 4.61% (active) | 85% | 68.9% | 65.8% | 87.3% | 36.6% | 65.9% | 79.5% | 45.8% | 40% | 63.3% | 64.5% | 59.4% | 36.6% | 44.6% | 5.89% (active) | 24.7% | 75.9% | 
8 | O=[N+]([O-])c1ccc(NC(=S)NNC(=S)Nc2ccc(F)cc2)cc1 | 105% | 49.8% | 90.1% | 92.4% | 104% | 95.1% | 82.3% | 94.9% | 97.8% | 92.1% | 61.7% | 98% | 103% | 90.5% | 76.5% |  | 58.8% | 72.3% | 98.4% | 
